Results as given in the supplement of paper PMC11417369.
In all, about 25,000 sequences were measured (“ln(normalized median fluorescence intensity)”: median about 9.7, highest 2% from about 11 on). Many of the other results were omitted from the sample, so the highest values are more common in it than they were.

Test system: PfAP2-HC AP2 domain (GST-tagged)
Assay: gcPBM binding intensity (ln(normalized median fluorescence intensity)); higher = stronger DNA binding
Method in brief: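 DNA-binding domains from P. falciparum, fused to GST and produced in E. coli, were put on an Agilent 4 × 180k double-stranded probe array for 1 h in 1× PBS holding 1% milk, 0.2 mg/ml BSA, 0.5% salmon testes DNA and 0.03% Triton X-100. Probes were primer-extended, 36 bp long and drawn from intergenic genomic regions, with negative controls included. After Alexa488 anti-GST antibody detection and a 488 nm scan, binding intensity was set as the highest Masliner-normalised natural-log median intensity across replicate spots of either probe orientation.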

| Sequence | gcPBM binding intensity (ln) |
| --- | --- |
| ATTTGGCATAGACACACACACACACGCACGCACATA [CACACA_site6424] | 11.1 |
| ATATAGAAAATGCATACACACTTTATAAATATATTT [CACACA_site6553] | 9.82 |
| TATACAGACAGACACACACACATATATATATATATA [CACACA_site1734] | 10.2 |
| AAATTTGGCAAACACACACACACACCCACAGAGACA [CACACA_site4490] | 11.3 |
| AATAAAATAAAATACACACATACATACATACAAATG [CACACA_site2438] | 11.2 |
| GTTATATAAACATATGCATGTGAAGTGTTTATTAAT [TGCATGCA_site183] | 9.8 |
| CGAAAGAAAAAAAGCACACACAGTTTTGAGCAATGA [CACACA_site2109] | 10.1 |
| AAAAAAAAAAAAAACACACACACACCCAAATACATA [CACACA_site708] | 10.5 |
| TGGTAATCCACATACACACACACATACACATATATA [CACACA_site2727] | 10.3 |
| AAATTTGGCAGACACACACACACACGCACACGCACA [CACACA_site6423] | 11.5 |
| ATTTATTATATATAGTGTACGTTCTTAATTATAATT [XGTACX_site7480] | 9.69 |
| TTTTACATATATATATGTACGAAAATGAAAAGGTCA [XGTACX_site5576] | 9.59 |
| TTATTTTATTTTAAAAAAAACAATATAAATTCAAAG [GTGCAC_negctrl_site57] | 9.09 |
| TACAGATACGGACACACACACACACCCAGACAAAAA [CACACA_site4432] | 11 |
| TATTTAATGTGATACTTATATTATTTTATGATTAAA [GTGCAC_negctrl_site25] | 9.49 |
| AATGTACACGCACCCACACACAAACAAATATAAATA [CACACA_site7319] | 11.6 |
| AAATAAATTAAAATAAATTAAATTAAATTAGCATTA [GTGCAC_negctrl_site531] | 9.52 |
| ATATGTACATATCTCATGCACTTAACAAAAAAAAAG [GTGCAC_site9898] | 9.56 |
| AAAAAAAAAAAAAACACACACACACCCATAAATATA [CACACA_site151] | 11.2 |
| AAGAATGTTAATAGTACACACAATTATTATATAAAT [CACACA_site3739] | 9.93 |
| AATGATCAGATATACACACACACAAAAAAAAAAAAA [CACACA_site7806] | 10.4 |

| Sequence | gcPBM binding intensity (ln) |
| --- | --- |
| AGAGCATAATAAAACACACACATACATACATATATA [CACACA_site935] | 10.3 |
| GAGTTTTAATGTAATAGTACTTTAATTATTATATAT [XGTACX_site4527] | 9.7 |
| AAAAAAAAAAAAAACACACACACACCCACATATACA [CACACA_site2663] | 10.6 |
| AAATTTGGCAAACACACACACACACCCACACCCACA [CACACA_site8095] | 11.4 |
| ATAAATAATATAAATACACACTAAAAAAAATATATA [CACACA_site4456] | 9.88 |
| TGTATATTTGTTGTTACACACATATATTTTTTTTTT [CACACA_site128] | 9.86 |
| AAAAAAAAAAAAAACACACACATATAAATATAAATA [CACACA_site6972] | 10.4 |
| TCATTCATAAAAATAACACACAAAAAAAAAAAAAAA [CACACA_site1800] | 9.62 |
| TATACTCATGGACACACACACATACACAGACATACA [CACACA_site5024] | 10.4 |
| GTAATGAAACATTGCACACATATAATAATATAATAT [CACACA_site1422] | 9.84 |
| ATATAAATATGTTCTGCACACAAATAAGTGTTTGAA [CACACA_site9291] | 9.79 |
| ACATAAATATATGACACACACACATATTATATATAT [CACACA_site3065] | 11.1 |
| ATTTAATACAAATACACACACAAATAAATACAGATA [CACACA_site5956] | 10.2 |
| TATATAGCTAAAAACACACAAATATGTACACATAAA [CACACA_site7665] | 9.88 |
| CATATAAATAGACACACACACACATATAAATAAATA [CACACA_site7156] | 11.1 |
| TATTATATTTATTTATGTACACATATACTTAAATAA [XGTACX_site1355] | 9.69 |
| AAAATACACAGACACACACACATATAAATAAATATT [CACACA_site7871] | 10.8 |
| GGATGTATTTATATGTGTATGTGTTTGGAAATATGT [XGTACX_negctrl_site99] | 9.85 |
| AAAAAAAAAAAACATACACACACATATATATATATA [CACACA_site8452] | 10.7 |
| CATACATACAAACACACACACACACCCATATATATA [CACACA_site2918] | 11.1 |
| TACGGTTGTTTATTTTGTACGTAAAAAATATATTAT [XGTACX_site8393] | 9.7 |

| Sequence | gcPBM binding intensity (ln) |
| --- | --- |
| AAGGAATAATATAAAACACACACATAAATATAAATA [CACACA_site9115] | 11.4 |
| AACATACATAAACACACACACACACCCACAGAGACA [CACACA_site4430] | 11 |
| AAAAAATAAAAAAAAACACACACATACAAGCATATA [CACACA_site8451] | 11.1 |
| AAGAAATATTTATACACACACACAAACATATAAATA [CACACA_site6981] | 11.1 |
| ATATAGTATAATAAAAGTACATTTTGATTTTTTCTC [XGTACX_site1797] | 9.61 |
| TAAGTATACTCATACACACACACACTAGAAAAAAAA [CACACA_site4397] | 10.4 |
| AAGGATCACGCACAAACACACATATTTATATTTATA [CACACA_site6405] | 9.95 |
| ATGTTAAACAAATCTATACACACGTATATGACAAAA [CACACA_site1783] | 9.71 |
| AAAACACCCAAACACACACACACATATATATATATA [CACACA_site9119] | 10.8 |
| AATACTAAAACCCATACACACACATATATATAGTAC [CACACA_site9041] | 11 |
| TGGGAGCACAGACACACACACACACCCATATATATA [CACACA_site335] | 10.5 |
| AAAAAACAAAAACACACACACACATATATATATATA [CACACA_site3654] | 10.9 |
| AAAACTTTTAGTTATACACACAACATAGAAAATATT [CACACA_site6287] | 9.84 |
| TATATTATCAAAATGGTGCAATAATTTCTATATTAT [GTGCAC_site9772] | 9.49 |
| TACATATTTATATACACACACACACGGATATTTATA [CACACA_site7239] | 11 |
| TAATAATACCCAAGCACACACACACCCATATATATA [CACACA_site4831] | 10.6 |
| AATACAGACAGACACACACACAAAATAAAATACAAA [CACACA_site245] | 10.5 |
| ACAATATGTATATATATATATATGCAAATGTATAAA [CACACA_negctrl_site53] | 9.78 |
| ATTTCTTATTAAATTACACACAAAGTAAATAAATCT [CACACA_site3924] | 9.54 |
| AGCTGAAAAAAAAGCTTGCACACGTATTTGCTTTAT [CACACA_site1512] | 9.81 |
| TATTTTGTCATAGAACGTACTTATAAATATTTTTTT [XGTACX_site8424] | 9.5 |
